Measurements as given in PubChem BioAssay.
Values joined by “and” are separate entries in the source; they are usually repeats but may differ in a detail not shown here. Identical values can stand only once. Inconclusive results are not listed. Active and inactive are the calls of the source.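 Rule for the calls, unless noted: active = compounds whose cell count with miR-34 switched on is under 0.7 times the count with it off; inactive = the rest.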

Legend:
[1] = stimulators of nuclear beta-catenin in C2C12, primary screen, imaging, WNT3A-conditioned medium, mouse C2C12, NPC library (AID 1117326; in the data active = nuclear beta-catenin stimulation mostly above about 4.2%, no sharp cut-off; inactive = mostly below about 10%; note: reference of the scale not given here); conditions: stronger effect = higher value
[2] = stimulators of insulin release from INS-1E, primary screen, cell-based, 5 mM glucose, NPC library (AID 1117329;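 active = compound raises insulin release from rat beta cells at 5 mM glucose, no numeric limit stated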; note: reference of the scale not given here); conditions: rat INS-1E insulin secretion, at 10 µM, stronger effect = higher value
[3] = growth inhibition of GSK3B-pretreated HCT116 cells – cell-based, CellTiter-Glo, 0.2 to 20 µM (AID 1117336;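 active = compounds lowering colon cancer cell viability after pretreatment blocking the GSK3B kinase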); conditions: HCT116 viability after GSK3B inhibitor, at 20 µM, stronger effect = higher value
[4] = inhibition of endothelial tube formation, primary screen, imaging, VEGF stimulated, CD31 staining, tube area, NPC library (AID 1117340;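 active = compound that reduces growth-factor-driven endothelial tube area in a mixed cell culture, no cutoff stated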); conditions: VEGF-stimulated ADSC/ECFC co-culture, at 10 µM, stronger effect = higher value
[5] = glucagon-like peptide 1 release enhancers, primary assay, NCI-H716 cell line, NPC library (AID 1117341;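 active = compound raises GLP1 secretion from the human gut endocrine cells, with no numeric limit stated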; note: reference of the scale not given here); conditions: NCI-H716 cells, at 10 µM, stronger effect = higher value
[6] = HCT116 colon cancer cell growth inhibition, primary screen, CellTiter-Glo luminescence, NPC library (AID 1117342;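 active = compounds that lower survival of HCT116 colon cancer cells in the luminescence readout, no numeric limit stated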); conditions: at 20 µM (top of the series)
[7] = CellTiter-Glo luminescent readout of SW480 viability loss, NPC library primary (AID 1117343;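 active = compounds that lower viability of the colon cancer cells in the luminescence readout, with no numeric limit stated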); conditions: CellTiter-Glo luminescence; at 20 µM (top of the series) unless noted
[8] = decreased DLD-1 cellular survival, CellTiter-Glo luminescent readout, NPC compound collection, primary HTS (AID 1117346;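 active = compounds that lower survival of DLD-1 colon cancer cells in the luminescence readout, no cutoff given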); conditions: DLD-1 viability, CellTiter-Glo luminescence; at 20 µM (top of the series)
[9] = growth inhibition of DIPG glioma cells, dose response, cell-based, SU-DIPG-XVII, MIPE5.0, CellTiter-Glo, qHTS (AID 1347060; cut-off not given, nearly all actives have AC50 up to about 26 µM;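 for AC50: cells exposed to compound for 48 hours before viability readout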); conditions: SU-DIPG-XVII viability, CellTiter-Glo ATP luminescence
[10] = growth inhibition of DIPG glioma cells, dose response, cell-based, SU-DIPG-XIII, MIPE4.0, CellTiter-Glo, qHTS (AID 1347061; cut-off not given, nearly all actives have AC50 up to about 37 µM;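 note: cells exposed to compound for 48 hours before readout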); conditions: SU-DIPG-XIII viability, CellTiter-Glo ATP luminescence
[11] = growth inhibition of DIPG glioma cells, dose response, cell-based, JHH-DIPG-1, MIPE4.0, CellTiter-Glo, qHTS (AID 1347062; cut-off not given, nearly all actives have AC50 up to about 27 µM); conditions: JHH-DIPG-1 viability, CellTiter-Glo ATP luminescence
[12] = SU-DIPG-XXV glioma cell viability, MIPE5.0 library, qHTS (AID 1347068; cut-off not given, nearly all actives have IC50 up to about 30 µM;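 for IC50: cells exposed to compound for 48 hours before viability readout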)
[13] = sensitizers of A549 cells to miR-34 induction, primary screen, imaging, A549 dox-inducible miR-34, nuclei and caspase counts (AID 1347080); conditions: A549 miR-34 inducible, Hoechst nuclei count, 48 h
[14] = survival rescue of mitochondrial mutant cells in low glucose, primary screen, MELAS cybrids, Rieske KO mouse fibroblasts, CellTiter-Glo (AID 1508586;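 active = mean z-score across replicates of 1.96 or higher in either the MELAS or the Rieske mutant cell line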;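 note: z relative to plate mean and SD of compound and empty wells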)
[15] = target: NAD(+) hydrolase SARM1 (Homo sapiens) (UniProt Q6SZW1); assay: SARM1 TIR NADase inhibitors, cell lysate, NAD-Glo luminescence (AID 1508614;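 active = compound whose remaining NAD level is above about 45 nM, limit read from the data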;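 note: higher remaining NAD means stronger inhibition of SARM1 NADase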); conditions: SAM-TIR HEK293T lysate NADase, at 1 µM, stronger effect = higher value
NAD(+) hydrolase SARM1 (Homo sapiens), sequence (Q6SZW1 whole entry, looked up): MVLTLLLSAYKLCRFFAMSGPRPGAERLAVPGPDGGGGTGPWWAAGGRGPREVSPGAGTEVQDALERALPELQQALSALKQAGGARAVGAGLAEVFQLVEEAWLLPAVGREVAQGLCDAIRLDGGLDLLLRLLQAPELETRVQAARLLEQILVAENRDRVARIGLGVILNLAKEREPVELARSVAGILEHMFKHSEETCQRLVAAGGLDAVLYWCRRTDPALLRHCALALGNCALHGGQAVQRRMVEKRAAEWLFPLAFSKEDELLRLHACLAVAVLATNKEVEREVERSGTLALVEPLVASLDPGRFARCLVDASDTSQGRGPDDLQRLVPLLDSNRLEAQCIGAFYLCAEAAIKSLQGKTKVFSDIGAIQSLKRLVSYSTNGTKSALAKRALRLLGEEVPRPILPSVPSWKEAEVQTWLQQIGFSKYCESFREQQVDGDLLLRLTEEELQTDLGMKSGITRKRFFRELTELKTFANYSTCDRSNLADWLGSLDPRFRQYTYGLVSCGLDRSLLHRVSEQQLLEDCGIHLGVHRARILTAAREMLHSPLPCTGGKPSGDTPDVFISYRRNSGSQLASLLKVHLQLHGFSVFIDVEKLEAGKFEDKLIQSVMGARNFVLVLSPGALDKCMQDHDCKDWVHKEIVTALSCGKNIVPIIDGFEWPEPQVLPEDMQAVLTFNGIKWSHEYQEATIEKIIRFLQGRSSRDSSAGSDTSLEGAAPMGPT

[16] = tested on: Aerobactin synthetase IucA (Klebsiella pneumoniae); assay: IucA aerobactin synthetase inhibitors, biochemical, Tocris library, absorbance (AID 1345561; call rule not given here;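 note: 100% = enzyme without compound and 0% = no enzyme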); conditions: purified IucA enzyme assay, absorbance (OD) read-out; stronger effect = lower value;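 tested at 8 µM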
[17] = viability rescue of complex I mutant cybrids, primary screen, cell-based, galactose medium, ATP luminescence (AID 1645843;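 active = z-score of at least 1.8 in each of two replicates, scored against plate mean and spread of sample wells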;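 note: positive z means more ATP and so rescue of galactose-driven cybrid death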); conditions: complex I mutant cybrid cells, 72 h, stronger effect = higher value
[18] = liver-stage malaria parasite growth inhibition, primary screen, cell-based, HepG2, luciferase luminescence, HepG2 viability (AID 624349; in the data active = parasite load remaining mostly below about 12%, no sharp cut-off; inactive = mostly above about 10%;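 note: 100% = mean of DMSO negative control wells on the same plate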); conditions: P. berghei liver stage in HepG2, luciferase luminescence, concentration not given here; parasite load remaining: stronger effect = lower value; viability: measured here: HepG2 viability without parasites
[19] = stronger effect = lower value, cell number ratio, induced over uninduced
[20] = measured here: relative caspase fold change +Dox/-Dox
[21] = measured here: total cells with miR-34 induction, stronger effect = lower value
[22] = measured here: total cells without miR-34 induction
[23] = MELAS cybrid survival, CellTiter-Glo 48 h, stronger effect = higher value
[24] = Rieske KO mouse fibroblast survival, CellTiter-Glo 72 h

In the case of `C[C@@H](NCCCc1cccc(C(F)(F)F)c1)c1cccc2ccccc12`, the nuclear beta-catenin stimulation ([1]; at 10 µM) is reported as 35.9% (inactive), the nuclear beta-catenin stimulation ([1]; stimulation, at 2 µM) is reported as -0.4% and the insulin secretion stimulation [2] is reported as 0.2% (inactive). The viability decrease [3] was 101% (active), the tube area decrease [4] was 99.6% (active) and the GLP1 secretion stimulation [5] was 20.5% (active). For the same compound, the inhibition of viability [6] was 102% (active), the viability decrease (inhibition) [7] was 123% (active) and the viability decrease (inhibition) [8] was 104% (active). The AC50 [9] was 16.6 µM (active), the outcome [10] was “inactive” and the outcome [11] was “inactive”. The IC50 [12] was 20.9 µM (active), the fold change [13, 19] was 0.971 (inactive) and the fold change [13, 20] was 0.761. The cell count [13, 21] was 5970, the cell count [13, 22] was 6150 and the z-score [14, 23] was -0.442 (inactive). For the same compound, the z-score [14, 24] was 0.442.

In the case of `Cc1oc(=O)oc1CN1CCN(c2cc3c(cc2F)c(=O)c(C(=O)O)c2n3C(C)S2)CC1` (stereo not drawn), the nuclear beta-catenin stimulation ([1]; at 10 µM) is reported as 0.8% (inactive), the nuclear beta-catenin stimulation ([1]; stimulation, at 2 µM) is reported as 1.4% and the insulin secretion stimulation [2] is reported as 1.6% (inactive). The viability decrease [3] was 35.8% (inactive), the tube area decrease [4] was 4.4% (inactive) and the GLP1 secretion stimulation [5] was 2.3% (inactive). The inhibition of viability [6] was 38.1% (inactive), the viability decrease (inhibition) [7] was 26.1% (inactive) and the viability decrease (inhibition) [8] was 1.4% (inactive). The outcome [9] was “inactive”, the outcome [10] was “inactive” and the outcome [11] was “inactive”. The outcome [12] was “inactive” and the remaining NAD [15] was 10 nM (inactive).

With `CCC(CC)(CC(=O)Nc1cccc(/C=C/c2nc(C3CCC3)cs2)c1)C(=O)O` the nuclear beta-catenin stimulation ([1]; at 10 µM) was 0% (inactive), the nuclear beta-catenin stimulation ([1]; stimulation, at 2 µM) was 0.1% and the insulin secretion stimulation [2] was 1% (inactive). For the same compound, the viability decrease [3] was 96.6% (active), the tube area decrease [4] was 5.4% (inactive) and the GLP1 secretion stimulation [5] was 1.7% (inactive). For the same compound, the inhibition of viability [6] was 42.9% (inactive), the viability decrease (inhibition) [7] was 41% (inactive) and the viability decrease (inhibition) [8] was 70.9% (active). The remaining activity [16] was 89.3% (inactive), the fold change [13, 19] was 0.829 (inactive) and the fold change [13, 20] was 1.27. For the same compound, the cell count [13, 21] was 7300, the cell count [13, 22] was 8810 and the z-score [17] was 2.4 (active).

In the case of `CC(=O)[C@H]1CC[C@H]2[C@@H]3CC=C4C[C@@H](O)CC[C@]4(C)[C@H]3CC[C@]12C`, the parasite load remaining [18] is reported as 90.8% (inactive) and 62.2% (inactive) and 6.53% (inactive), the viability [18] is reported as 110% and 79.4% and 65.5% and the nuclear beta-catenin stimulation ([1]; at 10 µM) is reported as 3% (inactive). For the same compound, the nuclear beta-catenin stimulation ([1]; stimulation, at 2 µM) was 1.6%, the insulin secretion stimulation [2] was -2% (inactive) and the viability decrease [3] was 7.55% (inactive). The tube area decrease [4] was 8.7% (inactive), the GLP1 secretion stimulation [5] was 1.9% (inactive) and the inhibition of viability [6] was -2.4% (inactive). The viability decrease (inhibition) [7] was 82% (active), the viability decrease (inhibition) [8] was 18.9% (inactive) and the outcome [9] was “inactive”. The outcome [10] was “inactive”, the outcome [11] was “inactive” and the outcome [12] was “inactive”. For the same compound, the fold change [13, 19] was 0.857 (inactive) and 0.834 (inactive), the fold change [13, 20] was 1.38 and 1.19 and the cell count [13, 21] was 8970 and 9160. For the same compound, the cell count [13, 22] was 10500 and 11000, the z-score [14, 23] was 0.44 (inactive) and 0.49 (inactive) and the z-score [14, 24] was 0.646 and 0.0253. For the same compound, the remaining NAD [15] was 10 nM (inactive) and the z-score [17] was -1.23 (inactive).

For `CCC(C)(Oc1ccc(C2(c3ccc(OC(C)(CC)C(=O)O)cc3)CCCCC2)cc1)C(=O)O` (stereo not drawn), the nuclear beta-catenin stimulation ([1]; at 10 µM) was -1.5% (inactive), the nuclear beta-catenin stimulation ([1]; stimulation, at 2 µM) was -1.3% and the insulin secretion stimulation [2] was 1.2% (inactive). The viability decrease [3] was -30.5% (inactive), the tube area decrease [4] was 0.6% (inactive) and the GLP1 secretion stimulation [5] was 4.1% (inactive). The inhibition of viability [6] was -3.43% (inactive), the viability decrease (inhibition) [7] was 15.4% (inactive) and the viability decrease (inhibition) [8] was -14.6% (inactive). For the same compound, the outcome [9] was “inactive”, the outcome [10] was “inactive” and the outcome [11] was “inactive”. The outcome [12] was “inactive”, the fold change [13, 19] was 0.893 (inactive) and the fold change [13, 20] was 0.926. The cell count [13, 21] was 9130, the cell count [13, 22] was 10200 and the z-score [14, 23] was -0.322 (inactive). For the same compound, the z-score [14, 24] was 0.575.

For `CC1(COc2ccc(CC3SC(=O)NC3=O)cc2)CCCCC1` (stereo not drawn), the nuclear beta-catenin stimulation ([1]; at 10 µM) was 2.4% (inactive), the nuclear beta-catenin stimulation ([1]; stimulation, at 2 µM) was 1.5% and the insulin secretion stimulation [2] was 1.9% (inactive). The viability decrease [3] was 99% (active), the tube area decrease [4] was 14% (inactive) and the GLP1 secretion stimulation [5] was 6.6% (inactive). For the same compound, the inhibition of viability [6] was 101% (active), the viability decrease (inhibition) [7] was 146% (active) and the viability decrease (inhibition) [8] was 105% (active). For the same compound, the remaining activity [16] was 110% (inactive), the fold change [13, 19] was 0.913 (inactive) and 1.03 (inactive) and 0.948 (inactive) and the fold change [13, 20] was 1.87 and 1.11 and 0.669. For the same compound, the cell count [13, 21] was 5590 and 5930 and 7780, the cell count [13, 22] was 6130 and 5780 and 8200 and the z-score [17] was -0.49 (inactive).

For `O=c1[nH]c2cc(C(F)(F)F)c(N3CCOCC3)cc2n(CP(=O)(O)O)c1=O`, the nuclear beta-catenin stimulation ([1]; at 10 µM) was 1.2% (inactive), the nuclear beta-catenin stimulation ([1]; stimulation, at 2 µM) was -0.5% and the insulin secretion stimulation [2] was 0.85% (inactive). The viability decrease [3] was 17.9% (inactive), the tube area decrease [4] was -10.1% (inactive) and the GLP1 secretion stimulation [5] was 1% (inactive). The inhibition of viability [6] was 6.1% (inactive), the viability decrease (inhibition) [7] was -13.4% (inactive) and the viability decrease (inhibition) [8] was 1.2% (inactive). For the same compound, the remaining activity [16] was 126% (inactive), the fold change [13, 19] was 0.942 (inactive) and the fold change [13, 20] was 1.52. For the same compound, the cell count [13, 21] was 9280, the cell count [13, 22] was 9850 and the z-score [17] was 0.07 (inactive).

For `O=C(O)Cc1ccc(OCCNC[C@H](O)c2ccccc2)cc1`, the nuclear beta-catenin stimulation ([1]; at 10 µM) was 23.3% (inactive), the nuclear beta-catenin stimulation ([1]; stimulation, at 2 µM) was -5% and the insulin secretion stimulation [2] was 0.6% (inactive). For the same compound, the viability decrease [3] was -5.3% (inactive), the tube area decrease [4] was -9.4% (inactive) and the GLP1 secretion stimulation [5] was -0.5% (inactive). The inhibition of viability [6] was -1.1% (inactive), the viability decrease (inhibition) [7] was 8.4% (inactive) and the viability decrease (inhibition) [8] was 19.5% (inactive). For the same compound, the remaining activity [16] was 103% (inactive), the fold change [13, 19] was 0.89 (inactive) and the fold change [13, 20] was 2.1. The cell count [13, 21] was 8910, the cell count [13, 22] was 10000 and the z-score [17] was 0.015 (inactive).

In the case of `O=c1[nH]c(=O)n([C@H]2C[C@H](O)[C@@H](CO)O2)cc1I`, the parasite load remaining [18] is reported as 42.1% (inactive) and 24.1% (inactive), the viability [18] is reported as 53.4% and 72.5% and the nuclear beta-catenin stimulation ([1]; at 10 µM) is reported as -0.5% (inactive). For the same compound, the nuclear beta-catenin stimulation ([1]; stimulation, at 2 µM) was 0.3%, the insulin secretion stimulation [2] was 0.4% (inactive) and the viability decrease [3] was 10.1% (inactive). For the same compound, the tube area decrease [4] was 69.4% (active), the GLP1 secretion stimulation [5] was -0.6% (inactive) and the inhibition of viability [6] was 11.4% (inactive). The viability decrease (inhibition) [7] was 39.4% (inactive), the viability decrease (inhibition) [8] was 9.4% (inactive) and the outcome [9] was “inactive”. The outcome [10] was “inactive”, the outcome [11] was “inactive” and the outcome [12] was “inactive”. The fold change [13, 19] was 0.955 (inactive) and 0.894 (inactive), the fold change [13, 20] was 1.48 and 1.08 and the cell count [13, 21] was 8120 and 9040. The cell count [13, 22] was 8510 and 10100, the z-score [14, 23] was 1.21 (inactive) and 1.8 (inactive) and the z-score [14, 24] was 0.284 and 0.0835. For the same compound, the remaining NAD [15] was 10 nM (inactive) and the z-score [17] was 0.45 (inactive).
